Bioassay records (PubChem BioAssay)
WT yeast gro inh – growth inhibition of WT strain, primary screen, mitochondrial fusion inhibitor project, WT and mutant strains, chemical genetic; inhibition, % at 10 µM; AID 1362, 2008; 190,000 tested, 2.1% active; mitochondrial fusion phenotypic screen; in the data active = inhibition above about 58%; tested in S. cerevisiae
ROMK primary – ROMK potassium channel modulators, primary screen, cell-based, thallium flux, MLSMR library; ATP-sensitive inward rectifier potassium channel 1 (Homo sapiens), P48048; Tet-inducible ROMK, thallium flux fluorescence; actives lie on both sides; B-score at 10 µM; 130,000 tested, 2% active;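 active = signal ratio slope over the read window, or its plate-corrected B-score, at least 3 SD from the plate mean, either direction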;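 also: B-score of the F/F0 ratio slope over 7 to 12 s after thallium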
Target sequence (P48048 whole entry, looked up): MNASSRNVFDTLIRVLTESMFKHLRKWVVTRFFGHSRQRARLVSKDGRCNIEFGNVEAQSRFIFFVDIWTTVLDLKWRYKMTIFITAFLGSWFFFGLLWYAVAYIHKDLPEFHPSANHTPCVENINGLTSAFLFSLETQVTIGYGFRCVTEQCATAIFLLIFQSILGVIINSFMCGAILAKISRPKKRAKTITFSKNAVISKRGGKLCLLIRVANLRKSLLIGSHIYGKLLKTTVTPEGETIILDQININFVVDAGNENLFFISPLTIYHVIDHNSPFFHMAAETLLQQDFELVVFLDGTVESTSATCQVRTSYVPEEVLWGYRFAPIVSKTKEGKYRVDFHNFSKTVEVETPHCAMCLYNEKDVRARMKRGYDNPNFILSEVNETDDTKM
Calpain2 inh – inhibitors of pig calpain II, primary screen, biochemical, fluorogenic peptide substrate, 1536-well; 220,000 tested, 0.37% active; purified calpain II, 30 min; inhibition, % at 16 µM;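 active = inhibition above about 50%, limit read from the data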
L major viab – Leishmania major promastigote growth inhibition, primary screen | 200,000 tested, 9% active | Leishmania major promastigotes, resazurin fluorescence viability | inhibition, % at 10 µM; in the data active = inhibition above about 50%;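 also: promastigotes grown with compound for 44 hours at 28 °C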
Cl transport mod – KCC2 cotransporter modulators, thallium flux, primary screen, cell-based, HEK293 KCC2, FluoZin-2 fluorescence, MLSMR. Solute carrier family 12 member 5 (Homo sapiens), Q9H2X9. KCC2 cells, thallium flux FluoZin-2 fluorescence. B-score of Tl+ flux slope (higher = more flux/activation; lower = inhibition) at 10 µM. 190,000 tested, 2.2% active. AID 1456, 2008;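 active = thallium flux slope and its plate-corrected score both differing from the plate sample mean at a set confidence after two filtering rounds, in either direction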;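 also: slope of fluorescence scaled to starting intensity during 10 to 20 s after thallium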
A number is an active result; . = inactive; / = not tested or not shown. This is a sample that favours compounds with a hit; in the whole collection about 12% have one here.

SMILES	WT yeast gro inh	ROMK primary	Calpain2 inh	L major viab	Cl transport mod
CN(C)CCN(Cc1ccco1)C(=O)c1cc2c(Cl)nc3ccccc3c2s1	.	/	.	91.4	.
Clc1ccc(C(c2nnnn2C2CCCCC2)N(Cc2cccnc2)Cc2ccco2)cc1 (stereo not drawn)	70	/	.	100	.
Cc1nc(=O)c(-c2ccccc2)c(C)n1CCCCCC(=O)O	82.6	.	.	.	/
CCOc1ccccc1NC(=O)CCCN1C(=S)NC(C)(C)CC1C (stereo not drawn)	.	.	.	52.1	.
CN(C)CCCOc1cccc(Oc2ccccc2)c1	.	.	.	99	.
CSCC[C@H](NC(=O)OC(C)(C)C)C(=O)N/N=C/c1ccc2nccnc2c1	/	/	.	/	.
Cc1ccc(NC(=S)NCCC2=CCCCC2)cc1	68	.	.	.	.
CCCn1c(NC(=O)C2CCN(S(=O)(=O)c3cccs3)CC2)nc2ccccc21	.	/	.	97	/
Cc1c(C(=O)N2CCCC2)oc2c1-c1[nH]ncc1CC2	.	.	.	.	.
Cc1ccnc2nc(C(=O)OCCOc3ccc(F)cc3)nn12	.	.	.	.	.
O=C(NN1C(=O)c2ccccc2NC1c1ccccc1OCc1ccccc1)c1ccncc1 (stereo not drawn)	.	.	.	.	.
FC(F)Oc1cccc(NC(=S)N2CCN(c3ccccn3)CC2)c1	.	.	.	.	.
COCCCn1c(SCCc2ccccc2)nc2cc(OC)c(OC)cc2c1=N	.	.	.	51	.
O=C(Nc1cc(C(F)(F)F)ccc1N1CCOCC1)c1ccccc1	.	.	.	.	.
CCn1c(-c2ccccc2)csc1=Nc1ccc(S(=O)(=O)O)cc1	.	.	.	55	.
O=Cc1ccc(-c2ccc([N+](=O)[O-])cc2Cl)o1	.	.	.	60.5	.
O=[N+]([O-])c1ccc(C[n+]2cccc3c4ccccc4ccc32)cc1	.	.	.	.	.
O=C(CS(=O)(=O)Cc1ccccc1)Nc1ccc(S(=O)(=O)N2CCCCCC2)cc1	.	/	.	51.9	.
CCc1nc(SCC(=O)N2CC(=O)Nc3ccccc32)c2c(C)c(C)sc2n1	.	/	.	.	5.5
CCN(CC)C(=S)SC1=CCS(=O)(=O)C1	.	.	.	.	.
CCc1ccccc1NC(=O)C1CCN(C(=O)c2ccc([N+](=O)[O-])cc2)CC1	.	.	.	.	.
O=C(c1ccc2c3c(cccc13)CC2)C1CCCN(Cc2ccccn2)C1 (stereo not drawn)	.	.	.	64	.
CC(C)c1ccccc1-n1c(SCC(=O)c2ccc3c(c2)NC(=O)CO3)nc2ccccc2c1=O	.	.	.	67	.
CCOc1ccccc1CNCc1ccc(C(=O)O)cc1	.	.	.	.	.
COc1ccc(C)cc1NC(=O)C(Sc1nnc2ccccn12)c1ccccc1 (stereo not drawn)	.	.	.	.	.
SMILES	WT yeast gro inh	ROMK primary	Calpain2 inh	L major viab	Cl transport mod
COc1cccc(OC)c1C1=NC(C)(C)CO1	/	/	.	/	.
CC(C)OCCCn1c(=S)[nH]c2cc3c(cc2c1=O)OCO3	.	/	.	.	12
C=CCn1c(=N)n(CC(=O)c2ccc(Br)s2)c2ccccc21	.	/	.	97.2	.
Cn1ncc(N2CCN(C(=O)c3ccc(Cl)cc3)CC2)c(Cl)c1=O	.	/	.	.	.
Cc1nnc(Cl)c2nn(-c3ccccc3F)c(C)c12	.	.	.	.	.
Fc1cccc(NC(=S)Nc2cccnc2)c1	.	.	.	.	.
O=C(CC1SC(=Nc2ccc(OC(F)F)cc2)N(CCC2=CCCCC2)C1=O)Nc1ccccc1F (stereo not drawn)	.	.	.	96	.
CN1CCCN(C(=O)c2cc(-c3cccc4ccccc34)nc3ccccc23)CC1	/	/	.	/	.
O=C(Nc1cccc(-c2csc(-c3ccccc3)n2)c1)c1cccs1	.	.	.	82.1	/
Oc1ccc(N=Cc2cc(Br)c(N3CCOCC3)o2)cc1	.	.	.	66.9	.
Cc1ccccc1C(=O)N1CCN(c2ccc(NC(=O)c3ccco3)cc2Cl)CC1	.	/	.	99	.
COc1cc(/C=C/C(=O)O)cc(S(=O)(=O)Nc2ccccc2Oc2ccccc2)c1OC	/	/	.	/	.
CCC1=C2CC[C@H]3C(=O)NC(=O)[C@H]3[C@H]2[C@@]2(Cc3ccccc3)C(=NCC(=O)OC)OC(=O)N2C1=O	/	/	.	/	.
CCN(CC)S(=O)(=O)c1ccc(N2CCCCC2)c(C(=O)Nc2ccccc2N2CCOCC2)c1	.	-3.64	.	.	.
Cc1ccc(C)c(N2CCN(C(=O)c3ccc(Cn4c(=S)[nH]c5ccc(N6CCOCC6)cc5c4=O)cc3)CC2)c1	.	.	.	99	.
CCN1CCN(c2nc3sc4c(c3c3ncnn23)CC(C)CC4)CC1 (stereo not drawn)	.	/	.	.	.
O=C(Nc1nc(-c2ccco2)cs1)c1ccccc1	.	/	.	.	.
CCCCN(C)C(=S)Nc1ccc(Oc2ccccc2)cc1	59	/	.	.	.
CCn1c(SCC(=O)Nc2nc(-c3ccc(C)cc3)cs2)nnc1-c1ccccc1O	.	.	.	100.3	.
COc1cccc(NC(=S)NCc2ccncc2)c1	.	/	.	68.2	.
O=C1C2C3c4ccccc4C(c4ccccc43)C2C(=O)N1c1cccnc1 (stereo not drawn)	.	.	.	51.4	.
Cc1ccc(C(=O)c2no[n+]([O-])c2C(=O)c2ccc(C)cc2)cc1	.	-5.08	.	.	.
COc1ccc(F)cc1C(=O)C1CCCN(Cc2ccc(Oc3ncccn3)cc2)C1 (stereo not drawn)	.	/	.	.	.
CCCC[C@@H]1C[C@H]1[C@@H](NC(=O)c1ccco1)c1ccc(Cl)cc1	73	.	.	.	.
Cn1c(=O)c2c(ncn2Cc2ccc(Cl)cc2)n(C)c1=O	.	.	.	.	.
SMILES	WT yeast gro inh	ROMK primary	Calpain2 inh	L major viab	Cl transport mod
CN(CCCC[C@H](CNCc1ccc(-c2ccccc2)cc1)N1C[C@H](c2ccccc2)N(CCc2ccc(Cl)c(Cl)c2)C(=O)C1=O)Cc1ccc(-c2ccccc2)cc1	/	/	.	/	.
Clc1ccc(OCCCn2cncn2)cc1Cl	.	/	.	100	.
Cc1ccc(C(=O)NCC#N)cc1	.	.	.	.	.
O=C(NN1C(=O)C2C3c4ccccc4C(c4ccccc43)C2C1=O)c1ccc(Cl)cc1 (stereo not drawn)	.	.	.	72	.
S=C(NCCC(c1ccccc1)c1ccccc1)Nc1cccc(Cl)c1	80.2	/	.	59.2	.
CCOC(=O)C1=C(C)Nc2sc(C(=O)c3ccc(OC)cc3)c(N)c2C1c1ccc(C(=O)OC)cc1 (stereo not drawn)	.	/	.	71.4	.
CCOC(=O)CSc1nc2ccc(N3CCOCC3)cc2c(=O)n1Cc1ccccc1	.	/	.	.	.
COc1ccc(OC)c(Nc2nnc(C)c(=O)[nH]2)c1	.	.	.	.	.
